# Test results reported in PubChem BioAssay (EPA / NIEHS).
# Inconclusive results are not listed. The source made the active and inactive calls. How the source made its calls, unless noted: active means hit-call score of the fitted dose curve at least 0.9, where 1 is the maximum; inactive means score below 0.9.
# Test: CCTE_Harrill_HTTr_Apoptosis_MCF7: CCTE's 6-hour Apoptosis Assessment for the High-Throughput Transcriptomics (HTTr) Platform, in MCF-7 cells cultured in DMEM + 10% fetal bovine serum, Harrill Lab (AID 2284011)
# Summary of the method: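 MCF-7 cells in DMEM + 10% FBS exposed 6 h to chemicals over an eight-point dilution series. Caspase-3/7 activation imaged by high-content CellEvent Green staining; fitted bidirectionally versus DMSO.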
Compound,outcome,AC50
CCCCCCCCCCCC(=O)O,inactive,–
Nc1ccn([C@@H]2O[C@H](CO)[C@@H](O)C2O)c(=O)n1 (stereo not given in full),inactive,–
O=C(O)c1cccc(C(=O)O)n1,inactive,–
CC(C)(c1ccc(Oc2ccc(N)cc2)cc1)c1ccc(Oc2ccc(N)cc2)cc1,inactive,–
C[C@]12CC[C@@H]3c4ccc(O)cc4CC[C@H]3[C@@H]1C[C@@H](O)[C@@H]2O,inactive,–
CCC(=O)O,inactive,–
CCCCCC(C)OC(=O)COc1ccc(Cl)c2cccnc12 (stereo not given),inactive,–
Cc1ccccc1C(OCCN(C)C)c1ccccc1 (stereo not given),inactive,–
CCCCCCCCC(C)=O,inactive,–
Cn1sccc1=O,inactive,–
O=C(O)C(=O)O,inactive,–
CCCCCCCCCCCC[N+](C)(C)Cc1ccccc1,–,70.8 µM (active)
Cc1cc(Cc2cc(C)cc(C(C)(C)C)c2O)c(O)c(C(C)(C)C)c1,inactive,–
CS(=O)(=O)c1ccc([C@@H](CC2CCCC2)C(=O)Nc2cnccn2)cc1Cl,inactive,–
Cc1cccc2c1ccc1ccccc12,inactive,–
COC1=CC(=O)C[C@@H](C)[C@]12Oc1c(Cl)c(OC)cc(OC)c1C2=O,inactive,–
CCCCCCCCCCCCCCCCCC[N+](C)(C)Cc1ccccc1,inactive,–
C=CC(C)(CCC=C(C)C)OC(C)=O (stereo not given),inactive,–
Cc1cncc(C)c1,inactive,–

Compound,outcome,AC50
CC(C)(C)C1CCCCC1O (stereo not given),inactive,–
CC1=CC(=O)c2ccccc2C1=O,inactive,–
CCCCC(CC)C(=O)O (stereo not given),inactive,–
Brc1ccc(Oc2ccc(Br)cc2Br)cc1,inactive,–
CNNCc1ccc(C(=O)NC(C)C)cc1,inactive,–
CC(C)(C)c1ccc(CCC=O)cc1,inactive,–
CC1=NN(c2ccccc2)C(=O)C1,inactive,–
c1cnc2c(c1)ccc1cccnc12,inactive,–
C[C@]12CC[C@@H]3c4ccc(O)cc4CC[C@H]3[C@@H]1CC[C@@H]2OC(=O)CCC1CCCC1,inactive,–
CC(C)c1c(C(=O)Nc2ccccc2)c(-c2ccccc2)c(-c2ccc(F)cc2)n1CC[C@@H](O)C[C@@H](O)CC(=O)O,inactive,–
CC(C)(C)c1ccc(O)c(O)c1,inactive,–
CCCCCCCCCCCCOS(=O)(=O)O,inactive,–
CCCCCCCCCCCCCCC,inactive,–
O=C(NO)c1ccccc1,inactive,–
CC(=O)Nc1ccc(S(N)(=O)=O)cc1,inactive,–
O=c1cc(-c2ccccc2)oc2ccc3ccccc3c12,inactive,–
C=Cc1ccc(O)c(OC)c1,inactive,–
Cc1[nH]nc2c1N=C(c1ccccc1Cl)c1cc([N+](=O)[O-])ccc1N2,inactive,–
CC1CCC(CO)CC1 (stereo not given),inactive,–

# Test: CCTE_Harrill_HTTr_CellCount_MCF7: CCTE's Cell Proliferation Assessment for the High-Throughput Transcriptomics (HTTr) Platform, Harrill Lab (AID 2284012; active means hit-call score of the fitted dose curve at least 0.9, where 1 is the maximum;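 further: cells exposed to compound for six hours; intended direction is loss of nuclei count meaning fewer cells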)
# Summary of the method: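 MCF7 cells exposed 6 hours to an eight-point dilution series; Hoechst-stained nuclei counted by high-content imaging. Bidirectional curve fitting against DMSO baseline.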
Compound,outcome,AC50
CCCCCCCCCCCC(=O)O,inactive,–
Nc1ccn([C@@H]2O[C@H](CO)[C@@H](O)C2O)c(=O)n1 (stereo not given in full),inactive,–
O=C(O)c1cccc(C(=O)O)n1,inactive,–
CC(C)(c1ccc(Oc2ccc(N)cc2)cc1)c1ccc(Oc2ccc(N)cc2)cc1,inactive,–
C[C@]12CC[C@@H]3c4ccc(O)cc4CC[C@H]3[C@@H]1C[C@@H](O)[C@@H]2O,inactive,–
CCC(=O)O,inactive,–
CCCCCC(C)OC(=O)COc1ccc(Cl)c2cccnc12 (stereo not given),inactive,–
Cc1ccccc1C(OCCN(C)C)c1ccccc1 (stereo not given),inactive,–
CCCCCCCCC(C)=O,inactive,–
Cn1sccc1=O,inactive,–
O=C(O)C(=O)O,inactive,–
CCCCCCCCCCCC[N+](C)(C)Cc1ccccc1,–,70.3 µM (active)
Cc1cc(Cc2cc(C)cc(C(C)(C)C)c2O)c(O)c(C(C)(C)C)c1,inactive,–
CS(=O)(=O)c1ccc([C@@H](CC2CCCC2)C(=O)Nc2cnccn2)cc1Cl,inactive,–
Cc1cccc2c1ccc1ccccc12,inactive,–
COC1=CC(=O)C[C@@H](C)[C@]12Oc1c(Cl)c(OC)cc(OC)c1C2=O,inactive,–
CCCCCCCCCCCCCCCCCC[N+](C)(C)Cc1ccccc1,inactive,–
C=CC(C)(CCC=C(C)C)OC(C)=O (stereo not given),inactive,–
Cc1cncc(C)c1,inactive,–

Compound,outcome,AC50
CC(C)(C)C1CCCCC1O (stereo not given),inactive,–
CC1=CC(=O)c2ccccc2C1=O,inactive,–
CCCCC(CC)C(=O)O (stereo not given),inactive,–
Brc1ccc(Oc2ccc(Br)cc2Br)cc1,inactive,–
CNNCc1ccc(C(=O)NC(C)C)cc1,inactive,–
CC(C)(C)c1ccc(CCC=O)cc1,inactive,–
c1cnc2c(c1)ccc1cccnc12,inactive,–
C[C@]12CC[C@@H]3c4ccc(O)cc4CC[C@H]3[C@@H]1CC[C@@H]2OC(=O)CCC1CCCC1,inactive,–
CC(C)c1c(C(=O)Nc2ccccc2)c(-c2ccccc2)c(-c2ccc(F)cc2)n1CC[C@@H](O)C[C@@H](O)CC(=O)O,inactive,–
CC(C)(C)c1ccc(O)c(O)c1,inactive,–
CCCCCCCCCCCCOS(=O)(=O)O,inactive,–
CCCCCCCCCCCCCCC,inactive,–
O=C(NO)c1ccccc1,inactive,–
CC(=O)Nc1ccc(S(N)(=O)=O)cc1,inactive,–
O=c1cc(-c2ccccc2)oc2ccc3ccccc3c12,inactive,–
C=Cc1ccc(O)c(OC)c1,inactive,–
Cc1[nH]nc2c1N=C(c1ccccc1Cl)c1cc([N+](=O)[O-])ccc1N2,inactive,–
CC1CCC(CO)CC1 (stereo not given),inactive,–
